# USP2a inh: qHTS Assay for Inhibitors of Ubiquitin-specific Protease USP2a Using CHOP2 as the Reporter | USP2 core, Ub-CHOP2 coupled fluorogenic reporter, 485/531 | Potency, µM (highest dose often 38.3 µM), usual class: inhibitors | 0.01% of 330,000 active | AID 463254, 2010
#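 USP2 core (10nM final) preincubated 30min RT with compound in 20mM Tris-HCl pH 8.0, 2mM CaCl2, 2mM beta-mercaptoethanol, 0.05% CHAPS; 25nM Ub-CHOP2 plus 25nM reporter substrate added, fluorescence (Ex485/Em531) read after 60min.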
# ClpP mod: qHTS Assay for Activators of ClpP; purified B. subtilis ClpP, FRET peptide cleavage, 20 min; Potency, µM (top dose mostly 57.5 µM); 1.9% of 340,000 active; active = well fitted falling curve with a large enough effect; inconclusive = small, poorly fitted or top-dose-only effect; inactive = no such curve, though single readings can be large or run the other way; also: the source files actives as falling curves though it sought activators and does not explain the sign; nearly all actives have a fitted effect of over 65% in size
# Target sequence (P80244 whole entry, looked up): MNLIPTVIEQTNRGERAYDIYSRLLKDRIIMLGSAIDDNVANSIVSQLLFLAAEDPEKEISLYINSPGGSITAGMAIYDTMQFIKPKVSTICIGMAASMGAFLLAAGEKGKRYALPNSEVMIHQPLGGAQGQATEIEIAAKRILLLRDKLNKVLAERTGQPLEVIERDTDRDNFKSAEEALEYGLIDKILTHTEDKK
#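 FRET quenching reversal measured ClpP activation: 10 microg/mL B. subtilis ClpP at pH 8 with the FRET-FV decapeptide, read at 430 nm after 320 nm excitation. The 20-min minus 0-min signal was scaled between DMSO/no-enzyme wells and ADEP (5.8 microM final).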
# GALK inhibitor: qHTS Assay for Inhibitors of Human Galactokinase (GALK); AID 1868, 2009; P51570; Purified GALK, Kinase-Glo residual ATP luminescence; Potency, µM (doses to about 57.5 µM), hits mostly inhibitors; 0.007% of 270,000 active
# Target sequence (P51570 whole entry, looked up): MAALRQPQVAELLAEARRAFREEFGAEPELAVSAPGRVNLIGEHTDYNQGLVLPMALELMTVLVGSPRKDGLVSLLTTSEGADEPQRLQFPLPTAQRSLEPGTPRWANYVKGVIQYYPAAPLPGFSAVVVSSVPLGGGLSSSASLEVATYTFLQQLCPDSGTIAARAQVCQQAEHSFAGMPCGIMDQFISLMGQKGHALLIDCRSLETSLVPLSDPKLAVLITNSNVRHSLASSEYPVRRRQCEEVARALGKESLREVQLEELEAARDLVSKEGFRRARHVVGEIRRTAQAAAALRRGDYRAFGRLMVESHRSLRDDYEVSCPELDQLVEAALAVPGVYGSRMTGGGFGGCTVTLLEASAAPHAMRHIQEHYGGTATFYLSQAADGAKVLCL
#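 Luminescence from leftover ATP (Ultra-Glo luciferase/luciferin) served as read-out after a 1 h room-temperature reaction of 5 nM GALK with 35 uM ATP and 100 uM galactose.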
# Eya2 phos inh: qHTS Assay for Inhibitors of the Phosphatase Activity of Eya2 | 0.006% of 330,000 active | Potency, µM (top dose mostly 76.9 µM), hits mostly inhibitors | AID 488837, 2010 | recombinant Eya2, OMFP fluorescence dephosphorylation (OMFP is methylfluorescein phosphate) | Protein phosphatase EYA2 (Homo sapiens), O00167
#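 Eya2 (0.2 uM) preincubated 10 min at ambient with compound, then OMFP substrate added at 50 uM; 10 min reaction in 50 mM HEPES pH 7.5, 50 mM NaCl, 5 uM MgCl2, 0.05% BSA, 1 mM DTT. Fluorescence read at Ex 485/Em 525 nm.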
# A number is an active result; n = inactive; u = inconclusive; x = no result shown; [ ] = dose if it differs, or a comment. This excerpt belongs to a sample that is enriched for hits. Unless noted, calls follow the shape of the dose curve; as a rule, active = well fitted inhibition curve with a large enough effect; inconclusive = small, poorly fitted or top-dose-only effect, or effect the other way; inactive = flat fitted curve, though single readings scatter.
SMILES,USP2a inh,ClpP mod,GALK inhibitor,Eya2 phos inh
CSc1nc(NCC(C)O)c2c3c(sc2n1)CN(C)CC3 (stereo not given),n,n,n,n
Fc1ccc(NC(=S)NCc2ccc3c(c2)OCO3)cc1,n,n,n,n
O=C(NCc1ccc(F)cc1F)c1cc(COc2c(F)cccc2F)on1,n,18µM,n,n
CCCc1ccc2oc(C(=O)N3CCC(N4CCCC(O)C4)CC3)c(C)c2c1 (stereo not given),n,n,n,n
COc1ccc2[nH]c(=O)c(C(=O)O)cc2c1,n,x,n,n
Cc1cc2nc(-c3ccc(Cl)cc3)cc(C(F)(F)F)n2n1,x,n,x,x
O=C(Nc1ncc(Cc2ccccc2Cl)s1)c1ccc([N+](=O)[O-])cc1,n,n,n,n
Cc1nc(C(=O)Nc2ccc(Cl)cc2Cl)nn1-c1cc(OC(C)C)c(Cl)cc1Cl,n,28µM,n,n
O=C(NC1CCCCNC1=O)c1ccc(Cl)cc1 (stereo not given),n,28.2µM,n,n[15.4 µM]
N#Cc1c(-c2ccc(F)cc2)cc(-c2cccnc2)nc1N,n,u,n,n
c1cncc(C(c2nnnn2C2CCCCC2)N2CCN3CCCC3C2)c1 (stereo not given),n,n,n,n
CC(C)(C)OC(=O)NCCOC(=O)c1[nH]cnc1C(=O)NCc1ccccc1,n,n,x,n
Cc1oc(C(=O)O)cc1COc1ccc2c(C)cc(=O)oc2c1,n,u,n,u
O=C(O)c1c(Cl)c(Cl)c(Cl)c(Cl)c1C(=O)N1CCOCC1,n,n,n,n
Cc1nn(C)cc1CNC(=O)C1CCC(=O)N(Cc2cccc(C(F)(F)F)c2)C1 (stereo not given),n,25µM,n,n
O=C(NCCc1ccccc1)c1ccc(CSc2nc3cccnc3n2Cc2ccc(F)cc2)cc1,x,n,x,x
Cc1ccc2c(n1)sc1c(-c3ccccc3)c(C#N)c(N)nc12,n,35µM,n,n
CCOC(=O)C1CCN(CC(=O)Nc2c(C(=O)OC)[nH]c3ccccc23)CC1,n,x,n,n
O=Cc1cn(CC(O)Cn2cc(C=O)c3ccccc32)c2ccccc12,n,n,n,n
Cc1ccccc1C(=O)Nc1ccc2nc(SCCOc3ccccc3)sc2c1,x,n,x,x
CCc1nn2c(=O)cc(COC(=O)c3ccc4c(c3)OCO4)nc2s1,x,n,x,x
O=C(c1cc2cc(Cl)cc(Cl)c2oc1=O)N1CCOCC1,n,22.4µM,n,n
COc1cc2c(cc1OC)/C(=C/C(=O)N1CCOCC1)NC(C)(C)C2,n,13µM,n,n
COc1cc(/C=C/C(=O)OCC(=O)NC(=O)NC(C)C)cc(S(=O)(=O)N2CCc3ccccc32)c1OC,n,20µM,n,n
CCN1C(=O)c2cccc3c(S(=O)(=O)N(C(=O)c4cccnc4)c4ccc(OC)cc4)ccc1c23,n,35.5µM,n,n
SMILES,USP2a inh,ClpP mod,GALK inhibitor,Eya2 phos inh
COc1ccc(OC)c(/C=C/C(=O)N(C)CC(=O)Nc2ccc(N3CCOCC3)cc2)c1,n,28µM,x,n
O=C(COC(=O)c1ccccc1NS(=O)(=O)c1cccs1)NC1CCCCC1,n,n,n,n
O=C(NN=C1CCC(c2ccccc2)CC1)c1ccccc1-n1cccc1 (stereo not given),n,32µM,n,n
Cc1cccc(C)c1NC(=O)COc1ccccc1C(=O)Nc1ccc(Br)cn1,n,n,n,n
CCc1nc(NCC2CCCO2)c(C#N)c2c1COC(C)(C)C2 (stereo not given),n,n,n,n
O=C(C[n+]1ccc(-c2nnc3n2CCC3)cc1)c1ccc(Cl)c(Cl)c1,n,28.2µM,n,n
N#CC(c1ccccc1)c1ccc(C(=O)c2ccc(F)cc2)cc1 (stereo not given),u,n,n,n
CC(=O)N1C(=O)c2cccc3cccc(c23)C(=O)N1C(C)=O,n,25µM,n,n
Cc1cc(C)c2c(N)c(C(=O)Nc3nccs3)sc2n1,n,35µM,n,n
COCCNC(=S)NCCCNc1nc2cc3c(cc2cc1C#N)OCO3,n,14µM,n,n
COCC(=O)NCCNc1nc2ccc(C)cc2cc1C,n,28µM,n,n
Cc1cc(C(=O)CSc2nc3ccccc3o2)c(C)n1CC1CCCO1 (stereo not given),n,28.2µM,n,n
CN(Cc1ccccc1)C(=O)C1CCCN(Cc2ccc(Cl)cc2)C1 (stereo not given),n,11µM,n,n
O=C(Nc1ccccc1C(=O)NC1CCCCC1)c1ccco1,n,n,n,n
COc1cccc(OC)c1C(=O)N1CCN(Cc2ccccc2C(F)(F)F)CC1,n,32µM,n,n
Brc1ccccc1-c1nc(-c2ccccc2)no1,n,x,n,n
O=C1C2C3C=CC(C4CC34)C2C(=O)N1/N=C/c1ccc([N+](=O)[O-])s1 (stereo not given),n,n,n,n
O=C(NCc1ccc(F)cc1)c1cc2cccc3c2n1CCS3,x,n,x,x
Cc1cc(C)n2nc(SCc3nnc(-c4ccccc4Br)o3)nc2n1,n,17.8µM,n,n
Cn1nc(C(F)(F)F)c(C#N)c1N1CCN(c2ccccc2)CC1,n,n,n,n
COC(=O)c1ccccc1NC(=O)C(=O)NCC1CCCO1 (stereo not given),n,n,n,n
CN(C)CCNC(=O)c1ccc2c(c1)NC(=O)C(CS(=O)(=O)Cc1cccc(Br)c1)N2 (stereo not given),x,32µM,x,x
COC(=O)C1=C(C)NC(C)=C(C(=O)OC)C1c1ccc(-c2cccc(Cl)c2Cl)o1,n,25µM,n,n
COc1ccc(N2CCN(c3ccc(NC(=O)C4CCCCC4)cc3C#N)CC2)cc1,n,28µM,n,n
COc1ccc(CC(=O)Nc2cccc(-c3nnc(-c4ccco4)o3)c2)cc1,n,n,n,n
SMILES,USP2a inh,ClpP mod,GALK inhibitor,Eya2 phos inh
OC1CCCN(Cc2c3ccccc3cc3ccccc23)C1 (stereo not given),n,20µM,n,n
CCOC(=O)Cn1nc(/C=C/c2ccc(C)cc2)ccc1=O,n,32µM,n,n
Cc1nn(Cc2ccccc2)c(C)c1NC(=O)CCCn1nc(C)c([N+](=O)[O-])c1C,n,28µM,n,n
CC(C)(C)NC(=O)c1cccc(NC(=O)Cc2cccs2)c1,n,35µM,n,n
CCOc1cnc(-c2ccc(Cl)cc2)o1,n,u,n,n
CCOC(=O)N1CCC2(CC1)CC(=O)c1c(ccc3oc(C(=O)O)c(C)c13)O2,n,35.5µM,n,n
COc1ccc(CCNC(=O)c2cc(-c3ccncc3)nc3c(Cl)cccc23)cc1OC,n,n,n,n
CC(C)c1ccc(/C=c2\sc3nc(-c4ccncc4)nn3c2=O)cc1,n,n,n,n
CCN1CC=C2C(C#N)=C(N)C(C#N)(C#N)C(CCc3ccccc3)C2C1 (stereo not given),u,28µM,n,n
CC1=CC(c2ccc(Cl)cc2)n2nc(N3C(=O)CCC3=O)nc2N1 (stereo not given),n,10µM,n,n
O=C(c1c[nH]c2ccc(S(=O)(=O)N3CCOCC3)cc2c1=O)N1CCCC1,n,7.9µM,n,n
CC(C)CN1C(=O)c2ccc(NC(=O)c3ccccc3F)cc2C1=O,n,31.6µM,n,u

# Assay outcomes from PubChem BioAssay.
